Among all 52,000 compounds or so, about 4,300 (8.3%) were called active. Cut-off read from the data, not from the text of the source: active = survival mostly below about 52% (no sharp cut-off); inactive = mostly above about 56%. The full list was thinned out, with actives kept by preference.

This assay relates to DeltatarO mutant. Briefly: growth inhibition of S. aureus wild type versus tarO mutant, primary screen, teichoic acid synthesis inhibitors, RN4220, OD600 (AID 463173). Particulars: OD600, 18 h, hits give low values, screened at 18.75 µg/mL (by protocol).
For the compound `CC1=C(C(=O)Nc2ccc(Cl)cc2)C(c2cccs2)n2nc(SCc3cccc(Cl)c3)nc2N1` (configuration not stated), the survival was 89% (inactive).
For `Cc1ccc(-c2nc(-c3cccs3)c(-c3cccs3)[nH]2)cc1`, the survival is 62% (inactive).
Take `COc1ccc(-n2c3c(cc(-c4nc(-c5ccc(Cl)cc5)cs4)c2=O)C(=O)CC(C)(C)C3)cc1Cl`: the survival was 79% (inactive).
As to `CSc1ccc(CCNC(=O)c2cnc3c(C)cccn3c2=O)cc1`, the survival was 89% (inactive).
Consider `COc1ccc(-c2nc3cc(C(C)C)ccc3o2)cc1NC(=O)c1ccccc1[N+](=O)[O-]`, for which the survival was 50% (inactive).
For `O=C(CC(NCc1ccccc1)C(=O)O)NC1CCCCC1` (configuration not stated), the survival was 102% (inactive).
Next, `Cc1cc(F)ccc1S(=O)(=O)NCC(c1ccco1)S(=O)(=O)c1cccs1` (configuration not stated): 118% (inactive); `Cc1ccc(C)c(N2CCN(C(=O)c3ccc4c(c3)N(Cc3ccc(F)cc3)C(=O)c3ccccc3S4=O)CC2)c1` (configuration not stated): 101% (inactive); `Cc1ccc(NC(=O)c2nc(S(C)(=O)=O)ncc2N(Cc2ccco2)Cc2ccco2)cc1C`: 50% (inactive).
Take `COc1ccc(CNC(=O)c2ccc3c(c2)N(C)C(=O)C2CCCCN32)cc1OC` (configuration not stated): the survival is 75% (inactive).
Take `Cc1ccc(-c2nc3ccccc3s2)cc1NC(=O)COc1ccccc1`: the survival is 54% (inactive).
In the case of `COc1ccc(-c2cc(C(F)(F)F)nc(SCC(=O)NC(C)c3ccccc3)n2)cc1` (configuration not stated), the survival is 60% (inactive).
As to `CCn1cc(C(=O)N2CCN(c3cccc(Cl)c3)CC2)c2cc(OC)c(OC)cc2c1=O`, the survival is 54% (inactive).
`CCN(CC)C(=O)c1sc2c(c1C)c(=O)n(-c1ccc(Cl)c(Cl)c1)c(=O)n2Cc1cc(=O)n2ccccc2n1`: the survival was 112% (inactive).
Next, `CCCOc1ccccc1C(=O)N1CCC(c2nc3ccccc3s2)CC1`: 63% (inactive); `O=C(CSCc1ccccc1Cl)N/N=C/c1ccco1`: 101% (inactive).
Next, `COC(=O)C(C#N)C(c1cccnc1)c1c(C)[nH][nH]c1=O` (configuration not stated): 90% (inactive); `Cc1cc(C)n(-c2nc3cc(Cl)ccc3nc2N2CCN(c3cccc(C)c3C)CC2)n1`: -6% (active); `Cc1nnc(SCc2ccc(Cl)cc2)c2cc3occc3n12`: 28% (active).
The same measure for `CCC(Nc1ccc(-c2nc(-c3ccccn3)no2)cc1[N+](=O)[O-])c1ccccc1` (configuration not stated): 41% (active); for `CCCCCSc1nc2sc3c(c2c(=O)n1-c1ccc(OC)cc1)CCN(C(C)=O)C3`: -18% (active).
Consider `CCOc1cc(CNC(=O)c2ccc3nc(C(C)C)oc3c2)cc(OCC)c1OCC`, for which the survival is 47% (active).
Consider `CCc1cccc(NC(=O)C2CCCN(S(=O)(=O)c3cccs3)C2)c1` (configuration not stated), for which the survival was 80% (inactive).
As to `CCCc1nc2sc3c(N4CCCCC4)ncnc3c2c2c1CCCC2`, the survival is 12% (active).
Next, `CCOC(=O)c1cnc2c(ccc3ccccc32)c1Nc1ccc(OCC)cc1`: 5% (active); `O=C(Nc1ccc(C(F)(F)F)cc1)c1cc(S(=O)(=O)NC2CCCCCC2)ccc1F`: 25% (active).
For the compound `CC1=C(c2ccc(C)c(C)c2)S(=O)(=O)N(Cc2ccc(C(=O)NCc3cccc(C)c3)cc2)C1=O`, the survival is 77% (inactive).
As for `Cn1cc(C(c2ccccc2)c2ccc(Cl)s2)c2ccccc21` (configuration not stated), the survival is 102% (inactive).
Take `COc1ccccc1-c1cc(C(F)(F)F)nc(S(=O)(=O)CCCC(=O)Nc2ccc(F)c(Cl)c2)n1`: the survival was 87% (inactive).
Turning to `Cc1cc(C)c2oc(-c3cccc(NC(=O)c4cc5ccccc5o4)c3)nc2c1`, the survival is 36% (active).
Turning to `COc1cccc(C2=CC(c3ccc(OC)c(OC)c3OC)n3ncnc3N2)c1` (configuration not stated), the survival is 91% (inactive).
Regarding `CCOc1ccc(/C=C/C(=O)Nc2sc3c(c2C(=O)OC)CCC3)cc1`, the survival was 75% (inactive).
With `Cc1ccc(-n2c(=O)c3sccc3n(Cc3cc(=O)n4ccccc4n3)c2=O)cc1`, the survival was 63% (active).
Consider `Cc1cccc(NC(=O)c2sc(-n3nc(C)c(CCC(C)C)c3C)nc2C)c1`, for which the survival was 53% (inactive).
The same measure for `CCCNC(=O)CCSc1nc(-c2ccc3c(c2)OCO3)cc(C(F)(F)F)n1`: 68% (inactive).
Next, `Cc1cccc(C(=O)Nc2c(-c3ccc(F)cc3)nc3ccccn23)c1`: 91% (inactive); `CCOC(=O)c1cc(-c2ccc(F)cc2)n(CC(=O)NC2CCCCCC2)c1C`: 76% (inactive).
Regarding `N#CC1=C(N)OC2=C(C(=O)CCC2)C1c1ccccc1C(F)(F)F` (configuration not stated), the survival was 78% (inactive).
For the compound `CCOC(=O)c1c(C)[nH]c(C)c1S(=O)(=O)NCC(=O)Nc1cc(C)ccc1OC`, the survival was 60% (inactive).
Next, `Cc1ccc(NC(=O)Cn2c(=O)n(Cc3ccco3)c(=O)c3ccccc32)cc1`: 78% (inactive); `CC(=O)c1ccc(NC(=O)c2cc3c(=O)oc4ccc(C)cc4c3s2)cc1`: 106% (inactive).
Take `CCCCN(CC)CCNC(=O)C1CCCN(S(=O)(=O)c2cccc3nsnc23)C1` (configuration not stated): the survival was 117% (inactive).
In the case of `COc1ccc(C(=O)O)cc1Nc1nc2ccc(C)cc2n2cnnc12`, the survival was 117% (inactive).
Next, `CC1=C(C(=O)Nc2cccc(C(F)(F)F)c2)C2(CCCCCC2)OC1=O`: 32% (active); `CCCCN(C)C(=O)C1CCCN(c2ncnc3onc(C)c23)C1` (configuration not stated): 113% (inactive).
The same measure for `Cc1nc2cccnc2n1C1CCN(C(=O)Nc2ccc(Cl)cc2)CC1`: 81% (inactive).
Turning to `Cc1ccc(S(=O)(=O)c2nnn3c2nc(N2CCCCC2)c2sccc23)cc1`, the survival is 104% (inactive).
As for `CCc1ccc(-c2cc(C)no2)cc1S(=O)(=O)Nc1ccc(Cl)cc1`, the survival was 68% (inactive).
Next, `COc1ccc(OC)c(NC(=O)Cc2coc3ccc(C(C)C)cc23)c1`: 73% (inactive).
As for `Cc1nn(C(=O)c2cccc([N+](=O)[O-])c2C)c(C)c1S(=O)(=O)N1CCCCCC1`, the survival is -2% (active).
Next, `COc1ccc(C2CC(=O)Nc3c2c(=O)[nH]c2nc4ccccc4n32)cc1` (configuration not stated): 66% (inactive); `Clc1cccc(N2CCN(c3ncnc4c3nc3n4CCCC3)CC2)c1`: 114% (inactive); `Cn1nc(-c2ccccc2F)c2cc(C(=O)NCc3ccccc3Cl)sc21`: 56% (active).
Next, `Cc1nc2nc(SCC(=O)NCCc3ccc(Cl)cc3)nn2c(C)c1Cc1c(F)cccc1Cl`: 0% (active); `CSc1nc2c(sc3ccccc32)c(=O)n1Cc1ccc(C)cc1`: 96% (inactive); `O=C(c1ccco1)c1cn(CCOc2ccc(F)cc2)c2ccccc12`: 99% (inactive).
As to `CCOc1ccc(CCNC(=O)C2CCN(C(=O)N3CC(CC)Oc4ccc(C)cc43)CC2)cc1` (configuration not stated), the survival was 63% (inactive).
For the compound `CCN(C(=O)C1CCCN(c2ncnc3c2nc2n3CCCCC2)C1)c1cccc(C)c1` (configuration not stated), the survival is 75% (inactive).
On to `COc1ccc(NC(=O)Cn2c(=O)n(Cc3ccco3)c(=O)c3oc4ccccc4c32)cc1Cl`, for which the survival was 53% (inactive).
In the case of `COc1ccc(OCC(=O)NC(Cc2c[nH]c3ccccc23)C(=O)O)cc1` (configuration not stated), the survival is 60% (inactive).
Turning to `CCN(CC)c1ccc(C2Nc3ccccc3-c3cc(C)nn32)cc1` (configuration not stated), the survival is 7% (active).
Regarding `COc1nc(-c2ccc(C)cc2)ccc1-c1noc(-c2ccc(C(C)(C)C)cc2)n1`, the survival is 47% (inactive).
Next, `CCCCCCNC(=O)CCc1c(C)nc2nc(-c3cc(OC)cc(OC)c3)nn2c1C`: 57% (inactive).
Take `CCN1CCSc2ccc(C(=O)NCc3cccc(F)c3)cc21`: the survival is 61% (inactive).
The same measure for `CCOC(=O)c1cnc2c(ccc3ccccc32)c1Nc1cccc(C(F)(F)F)c1`: 36% (active); for `COc1ccc(NC(=O)c2cc(S(=O)(=O)N3CCOCC3)cn2C)cc1Cl`: 108% (inactive).
Regarding `O=C(NCCn1cc(SCc2ccc(Br)cc2)c2ccccc21)c1cccs1`, the survival was 110% (inactive).
For `COC(=O)c1cc(NS(=O)(=O)c2ccc3c(c2)OCCO3)ccc1Cl`, the survival was 65% (inactive).
Next, `CCOc1ccc(NC(=O)c2cc3c(C)nn(-c4ccccc4)c3s2)cc1`: 75% (inactive).
Take `Cc1ccc(NC(=O)N2CCc3c(sc4c3CCCC4)C2c2ccccc2)cc1F` (configuration not stated): the survival is 102% (inactive).
As to `COc1cc(CN(C(=O)COc2ccccc2Cl)c2ccccn2)cc(OC)c1OC`, the survival was 72% (inactive).
In the case of `CCOC(=O)c1cc2occc2n1C(C)C(=O)OCC` (configuration not stated), the survival was 80% (inactive).
For the compound `CCS(=O)(=O)N1CCc2cc(C(=O)NCc3ccccc3)ccc21`, the survival was 68% (inactive).
As to `Cc1ccc(NC(=O)Cn2c(=O)c3ccccc3n3nncc23)cc1`, the survival was 114% (inactive).
Take `COc1ccc(NC(=O)c2ccc3c(c2)sc2nc(-c4ccc(OC)cc4)cn23)cc1`: the survival is 61% (inactive).
As for `CCN(Cc1nc(-c2ccc(OC)cc2)oc1C)S(=O)(=O)c1ccc(C)cc1`, the survival was 95% (inactive).
For the compound `Cc1ccc(NC(=O)Cn2nc(Cc3ccncc3)c3ccccc3c2=O)c(Cl)c1`, the survival is 66% (inactive).
Take `O=c1c2sc3ccccc3c2n(Cc2ccc(Cl)cc2)c(=O)n1Cc1ccco1`: the survival was 83% (inactive).
Regarding `CCOc1ccc(Nc2nc3ccccc3n3c(CC)nnc23)cc1`, the survival is 36% (active).
The same measure for `CCC(=O)/C=C1/Sc2ccc(C)cc2N1CC`: 97% (inactive); for `COc1cccc(-n2cc(C(=O)NCc3ccc(C)cc3)c3ccccc3c2=O)c1`: 81% (inactive); for `CC(=O)Nc1c(C)nn(-c2ccccc2)c1N1CCC(C(=O)NCc2ccccc2Cl)CC1`: -2% (active).
For the compound `CCOc1ccc(NC(=O)Cc2c[nH]c3ccccc23)cc1`, the survival is 80% (inactive).
With `Cc1ccc(CNC(=O)C(C)n2c(=O)cc(-c3ccccc3)c3c(C)nn(C)c32)cc1` (configuration not stated), the survival was 80% (inactive).
Next, `O=S(=O)(NCCc1nnc2ccc(SCc3c(F)cccc3Cl)nn12)c1ccccc1`: 58% (inactive).
For the compound `CN(C)CCNC(=O)C(=O)NCC(c1ccc2c(c1)OCO2)N1CCOCC1` (configuration not stated), the survival is 69% (inactive).
Consider `CCCCOCc1cc(CN2CCN(c3cccc(Cl)c3)CC2)c(O)c2ncccc12`, for which the survival was 83% (inactive).

For the origin of these results see PubChem BioAssay AID463173 (ICCB-Longwood Screening Facility, Harvard Medical School, 2010).
